Results filed as inconclusive are left out. Unmarked numbers belong to inactive results. Calls of active or inactive are those of the source. Unless noted, calls come from the whole dose curve; as a rule, active = well fitted curve in the direction sought with a large enough effect; inconclusive = small, poorly fitted or top-dose-only effect, or another doubt; inactive = no such curve, though single readings can be large; an effect the other way counts as inactive or inconclusive.

Assay [1] has as its target Calcium and integrin-binding protein 1 (Homo sapiens) (UniProt Q99828). Kind of assay: Primary qHTS for Identification of Calcium Integrin Binding Protein 1 (CIB1) Competitor (AID 1508620).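 Note: GST tagged CIB1 binding a fluorescein labelled alphaIIb integrin peptide tracer; top concentration of the series differs between compounds; % is set by controls: 0 for no effect and ±100 for the full control effect.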 A digest of the protocol:
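CIB1-GST (1 uM final) and compound incubated 15 min at room temperature before adding FITC-alphaIIb peptide tracer (100 nM final). Competition for binding read by fluorescence polarization (ex 480, em 540) after another 15 min at room temperature.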

In assay [2] the target is Cytochrome P450 2D6 (Homo sapiens) (UniProt P10635). Kind of assay: Cytochrome P450 family 2 subfamily D member 6 (CYP2D6) small molecule antagonists: luciferase biochemical (cell-free) qHTS assay (AID 1645840; active = well fitted curve in the direction sought with a large enough effect in the repeat runs; an effect the other way counts as inactive or inconclusive; note: nearly all actives have a fitted effect of over 55% in size; note: potency is the fitted concentration of half-maximal effect). The gist of the method:
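P450-Glo luminescent screen: recombinant CYP2D6 enzyme–proluciferin substrate mix preincubated with compound 10 min at room temperature, then NADPH regeneration added for 1 h at room temperature. Detection reagent added for 20 min; luciferin light read as relative luminescence units.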

The target in assay [3] is Cytochrome P450 2C9 (Homo sapiens) (UniProt P11712). Kind of assay: Cytochrome P450 family 2 subfamily C member 9 (CYP2C9) small molecule antagonists: luciferase biochemical (cell-free) qHTS assay (AID 1645842; active = well fitted curve in the direction sought with a large enough effect in the repeat runs; an effect the other way counts as inactive or inconclusive; note: nearly all actives have a fitted effect of over 55% in size; note: potency is the fitted concentration of half-maximal effect). The gist of the method:
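Luminescence, after 20 min with luciferin detection reagent, reflected CYP2C9 turnover during a 1 h NADPH-driven reaction at 37C. Enzyme-substrate mix contained 0.4% bovine serum albumin and was preincubated with compound 10 min at room temperature.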
A general note: Quantitative high-throughput screening tests each substance at several concentrations.

The nature of assay [4]: Primary qHTS for inhibitors of nuclear receptor binding SET domain protein 2 (NSD2) in an isogenic RCH-ACV NSD2 p.E1099K mutant (9B) (AID 1645876). For activity change, negative = viability loss: % is set by controls: 0 for no effect and ±100 for the full control effect. Note: nearly all actives have a fitted effect of over 70% in size. Note: potency is the fitted concentration of half-maximal effect.
The nature of assay [5]: A High-Content qHTS Against Drug Library for the Identification of Small Molecules that Inhibit DYT1 Early Onset Primary Dystonia-Associated Cell Pathology (AID 1645839; calls by dose curve; note: series mostly up to about 46 µM). A digest of the protocol:
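In this high-content image screen, delE TorsinA mislocalization in inducible Flp-In 293 cells is scored as %pathology, with cell count serving as the counterscreen. Compound exposure lasts 48 h under tetracycline induction in reduced-serum medium.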

Sequence of Calcium and integrin-binding protein 1 (Homo sapiens) (Q99828 whole entry, looked up): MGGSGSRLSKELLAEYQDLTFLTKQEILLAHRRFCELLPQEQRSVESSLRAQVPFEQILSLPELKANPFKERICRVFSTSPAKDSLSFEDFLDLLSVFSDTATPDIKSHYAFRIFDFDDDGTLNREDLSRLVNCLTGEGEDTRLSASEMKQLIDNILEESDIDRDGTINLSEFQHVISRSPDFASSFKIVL
Sequence of Cytochrome P450 2C9 (Homo sapiens) (P11712 whole entry, looked up): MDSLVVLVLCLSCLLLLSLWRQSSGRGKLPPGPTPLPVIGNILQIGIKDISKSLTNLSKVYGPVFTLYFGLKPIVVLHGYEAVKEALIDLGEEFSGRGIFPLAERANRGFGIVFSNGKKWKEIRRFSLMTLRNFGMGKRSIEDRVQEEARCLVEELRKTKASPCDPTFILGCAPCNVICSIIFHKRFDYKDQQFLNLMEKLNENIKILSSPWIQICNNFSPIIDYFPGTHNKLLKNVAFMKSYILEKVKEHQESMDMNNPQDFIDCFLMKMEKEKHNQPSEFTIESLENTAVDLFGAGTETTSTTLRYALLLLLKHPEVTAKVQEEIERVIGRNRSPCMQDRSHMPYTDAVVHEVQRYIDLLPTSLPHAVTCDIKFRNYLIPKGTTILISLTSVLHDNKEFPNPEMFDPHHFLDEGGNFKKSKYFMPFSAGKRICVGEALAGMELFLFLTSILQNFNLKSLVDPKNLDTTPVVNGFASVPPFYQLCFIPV
Sequence of Cytochrome P450 2D6 (Homo sapiens) (P10635 whole entry, looked up): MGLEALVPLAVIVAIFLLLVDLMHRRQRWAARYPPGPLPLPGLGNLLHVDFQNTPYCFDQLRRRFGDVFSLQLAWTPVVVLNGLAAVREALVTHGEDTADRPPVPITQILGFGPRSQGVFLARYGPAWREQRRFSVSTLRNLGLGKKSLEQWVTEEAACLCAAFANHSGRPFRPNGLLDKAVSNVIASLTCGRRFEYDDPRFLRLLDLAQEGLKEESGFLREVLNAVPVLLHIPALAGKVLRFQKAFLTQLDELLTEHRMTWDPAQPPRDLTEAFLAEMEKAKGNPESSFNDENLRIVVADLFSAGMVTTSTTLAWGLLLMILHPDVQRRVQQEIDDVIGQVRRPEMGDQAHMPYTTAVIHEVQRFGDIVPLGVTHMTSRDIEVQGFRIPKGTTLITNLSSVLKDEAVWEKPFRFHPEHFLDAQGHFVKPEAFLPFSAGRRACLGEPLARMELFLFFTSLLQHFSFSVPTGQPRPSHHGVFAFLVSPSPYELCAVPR

For `Clc1ccc(OCC2=NCCN2)cc1Cl`, the Potency result in assay [1], in assay [3] and in assay [4] was “inactive” in each case. Also, the Potency in assay [2] is 8.49 µM (active).

With `CN(C)CCc1c[nH]c2ccc(CN3CCN(C)S3(=O)=O)cc12`, the Potency entry in assay [1], in assay [3] and in assay [4] was “inactive” throughout.

As for `Cn1ncnc1COc1nn2c(-c3c(F)cccc3F)nnc2cc1C1CCC1`, the Potency entry in assay [1], in assay [2] and in assay [4] was “inactive” in each case. The Potency in assay [3] was 6.74 µM (active).

In the case of `CC(C)(C)c1cc(C(C)(C)C)c2c(c1)C(O)(C(F)(F)F)C(=O)O2` (stereo not given), the Potency entry in assay [1], in assay [2] and in assay [4] was “inactive” in each case. For the same compound, in assay [3], the Potency is 21.3 µM (active).

With `CCCSP(=O)(OCC)SCCC`, the Potency entry in assay [1] and in assay [5] was “inactive” throughout. Also, the Potency in assay [2] is 58.4 µM (active).

Regarding `CC12CCC3C(CCC4(O)CC(O)CCC34C=O)C1(O)CCC2C1=CC(=O)OC1` (stereo not given), the Potency result in assay [1] was “inactive”. The Potency in assay [4] is 0.258 µM (active).

On to `CCCCCCn1c(=O)c(C(=O)Nc2ccc(C(=O)OCCC)cc2)c(O)c2ccccc21`, for which the Potency entry in assay [1], in assay [2] and in assay [3] was “inactive” throughout. Further, the outcome in assay [4] was “inactive [at 9.23 µM]”.

With `Clc1ccc(N2C[C@H]3CC[C@@H](C2)N3)nn1`, the Potency entry in assay [1] and in assay [4] was “inactive” in each case.

For `CN(C(=O)Cc1ccccc1)C(CN1CCCC1)c1ccccc1` (stereo not given), the Potency result in assay [1] and in assay [4] was “inactive” in each case. The Potency in assay [2] was 0.0849 µM (active).

Consider `C/C=C(\C)C(=O)OC1CC2C(C)(C)OC(=O)CC(OC(C)=O)C2(C)C2CC(OC(=O)C(C)C)C3(C)C(c4ccoc4)CC4OC43C12C` (stereo not given), for which the Potency entry in assay [1] and in assay [4] was “inactive” each time.

Consider `CCc1[nH]c2ccc(OC)cc2c1CCN(C)C`, for which the Potency result in assay [1], in assay [3] and in assay [4] was “inactive” each time. In addition, the Potency in assay [2] was 1.9 µM (active).

In the case of `CCCCCOc1cc2c(cc1-c1cc(/C=C/C(=O)O)ccc1O)C(C)(C)CCC2(C)C`, the Potency result in assay [1] was “inactive”. The Potency in assay [3] is 12 µM (active).

Regarding `Cc1cccc(NC(=O)N[C@@H]2N=C(c3ccccc3)c3ccccc3N(C)C2=O)c1`, the Potency entry in assay [1] and in assay [2] was “inactive” in each case. Also, the Potency in assay [3] is 12 µM (active).

On to `COC1CC(OC2CCC3(C)C(=CCC4C3CCC3(C)C(C(C)OC5OC(COC6OC(CO)C(O)C(O)C6O)C(O)C(O)C5O)CCC43O)C2)OC(C)C1OC1OC(C)C(O)C(OC)C1O` (stereo not given), for which, in assay [1], the Potency entry is “inactive”. The outcome in assay [4] is “inactive [at 9.23 µM]”.

In the case of `CN[C@H]1[C@H](O)[C@H](O[C@@H]2[C@@H](O)[C@H](O[C@H]3O[C@H]([C@H](C)O)[C@@H](O)[C@H](O)[C@H]3N)[C@@H](N)C[C@H]2N)OC[C@@]1(C)O`, the Potency entry in assay [1] and in assay [4] was “inactive” each time.

For `C[C@@]1(C(=O)O)CC[C@]2(C)CC[C@]3(C)C4=CC(=O)c5cc(O)c(O)cc5[C@]4(C)CC[C@@]3(C)[C@@H]2C1`, the Potency entry in assay [1] and in assay [4] was “inactive” each time.

Turning to `N#CC(OC1OC(COC2OC(CO)C(O)C(O)C2O)C(O)C(O)C1O)c1ccccc1` (stereo not given), the Potency entry in assay [1] and in assay [4] was “inactive” throughout.

Consider `C=C[C@H]1CN2CC[C@H]1C[C@@H]2[C@@H](O)c1ccnc2ccccc12`, for which the Potency result in assay [1] and in assay [4] was “inactive” each time.

As to `C[C@@H]1C(=O)O[C@H]2[C@H](O)[C@@]34[C@@H]5OC(=O)[C@@]3(O[C@@H]3OC(=O)[C@@H](O)[C@@]34[C@H](C(C)(C)C)[C@H]5O)[C@@]12O`, the Potency result in assay [1] and in assay [4] was “inactive” each time.

With `COC1CC(OC2CCC3(C)C(CCC4C3CCC3(C)C(C5=CC(=O)OC5)C(OC(C)=O)CC43O)C2)OC(C)C1OC1OC(CO)C(O)C(O)C1O` (stereo not given), the Potency result in assay [1] is “inactive”. The Potency in assay [4] is 0.483 µM (active).

As to `CN1CCCC1CCOC(c1cc2nccc(C(=O)O)c2[nH]1)c1ccccc1Cl` (stereo not given), the Potency result in assay [1] and in assay [4] was “inactive” throughout.

In the case of `CCN1C[C@]2(COC)[C@H](O)C[C@H](OC)[C@]34[C@@H]5C[C@]6(O)[C@H](OC(=O)c7ccccc7)[C@@H]5[C@@](O)([C@H]([C@H](OC)[C@H]23)[C@@H]14)[C@@H](O)[C@@H]6OC`, the Potency entry in assay [1] and in assay [4] was “inactive” throughout.

As for `COC1CC(O[C@H]2CC[C@@]3(C)C(=CCC4C3C(O)[C@@H](O)[C@]3(C)[C@@H](C(C)=O)CC[C@]43O)C2)OC(C)C1OC1CC(OC)C(OC2OC(C)C(O)C(O)C2O)C(C)O1` (stereo not given in full), the Potency result in assay [1] was “inactive”. Moreover, the activity change, negative = viability loss in assay [4] is -2.91% [at 9.23 µM].

As to `C1=C2CCCN[C@H]2[C@@H]2C[C@H]1[C@H]1CCCCN1C2`, the Potency entry in assay [1] and in assay [4] was “inactive” in each case.

`CC(=O)OC1CC(O)C2(C)C(CC(OC(C)=O)C3(C)C2CCC2(C)C(c4ccoc4)C(=O)C4OC423)C1(C)C` (stereo not given): the Potency entry in assay [1] and in assay [4] was “inactive” each time.

For the compound `CC(C)=C1CC[C@]23CO[C@H](C2)[C@@](O)(C(=O)O)CCC13` (stereo not given in full), the Potency entry in assay [1] and in assay [4] was “inactive” throughout.

On to `C[C@H]1O[C@@H](O[C@H]2C[C@@H](O)[C@]3(CO)C4C(CC[C@]3(O)C2)[C@@]2(O)CC[C@H](C3=CC(=O)OC3)[C@@]2(C)C[C@H]4O)[C@@H](O)[C@@H](O)[C@H]1O` (stereo not given in full), for which, in assay [1], the Potency result is “inactive”. The Potency in assay [4] was 0.153 µM (active).

Consider `C=C(CO)C(=O)O[C@H]1C/C(C)=C/CC/C(CO)=C/[C@H]2OC(=O)C(=C)[C@H]12`, for which the Potency entry in assay [1] and in assay [4] was “inactive” in each case.

In the case of `O=C(O)c1ccnc2cc(C(OCCN3CCCCC3)c3ccccc3Cl)[nH]c12` (stereo not given), the Potency entry in assay [1] and in assay [4] was “inactive” in each case.

With `CCN1C[C@]2(OC(=O)c3ccccc3NC(C)=O)CC[C@H](OC)[C@@]34[C@@H]2C[C@@H]([C@@H]13)[C@@]1(O)C[C@H](OC)[C@H]2C[C@@H]4[C@]1(O)[C@H]2OC`, the Potency result in assay [1] and in assay [4] was “inactive” each time.

With `COc1c(C(C)C)cc2c(c1O)[C@@]1(C(=O)O)CCCC(C)(C)C1CC2` (stereo not given in full), the Potency entry in assay [1] and in assay [4] was “inactive” each time.

With `Oc1ccc2c3c1O[C@H]1[C@H](N(CCCl)CCCl)CC[C@@]4(O)[C@@H](C2)N(CC2CC2)CC[C@]314`, in assay [1], the Potency entry is “inactive”. Further, the activity change, negative = viability loss in assay [4] was -5.8% [at 9.23 µM].

Take `C=C[C@H]1[C@H](O[C@@H]2O[C@H](CO)[C@@H](O)[C@H](O)[C@H]2O)OC=C2C(=O)OCC[C@H]21`: the Potency entry in assay [1] and in assay [4] was “inactive” in each case.

The values above are taken from PubChem BioAssay (NCATS).
